# An excerpt weighted towards active compounds, which were near 8% of everything screened.
# HT1080NT lethal: qHTS for induction of synthetic lethality in tumor cells producing 2HG: qHTS for the HT-1080-NT fibrosarcoma cell line. Potency, µM (titrated, usually from 46.1 µM), for the others: at the highest dose activity, negative = less viability, hits mostly cytotoxic. HT-1080-NT fibrosarcoma viability, CellTiter-Glo ATP luminescence, 48 h. 360,000 compounds, 1.6% hits;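 further: NT is the 2HG producing partner of a matched IDH1 knockdown line; 0% = DMSO-treated cells and -100% = media-only wells without cells; nearly all actives have a fitted effect of over 55% in size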
#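 Read-out is CellTiter-Glo luminescence after 10 minutes at room temperature, following 48 hours' compound treatment of HT-1080-NT cells (750 cells/well, RPMI, 5% FBS, 37 degrees C).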
# KB-V1 MDR tox: qHTS assay for MDR1-selective chemotherapeutics: Primary screen using the drug-selected MDR subline cells KB-V1 | KB-V1 MDR cells viability, CellTiter-Glo, 72 h | Potency, µM (series often up to 46.1 µM), hits mostly cytotoxic | 400,000 compounds, 3.4% hits; further: on the % scale 0 is the no-effect control and ±100 the full control effect; nearly all actives have a fitted effect of over 60% in size
#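 Cytotoxicity toward P-gp-expressing KB-V1 cells was determined as loss of CellTiter-Glo luminescence after 72 h at 37 degrees C. Compounds were tested in quantitative HTS format across a concentration range, with curves fitted to normalized data.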
# SW480 rerep: A quantitative high throughput screen for small molecules that induce DNA re-replication in SW480 colon adenocarcinoma cells. SW480 DNA re-replication, Hoechst DNA content imaging, 48 h. Potency, µM (doses to about 46.1 µM), inactives show at the highest dose re-replication activation, usual class: activators. 340,000 compounds, 1.8% hits. AID 624297, 2012; further: % of control where 0% means no effect; nearly all actives have a fitted effect of over 55% in size
#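 Per well, 250 cells were exposed to pinned compound for 48 hr. Nuclear DNA was visualised with Hoechst (40 min, 37 C) and total object intensity recorded by fluorescence scanning.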
# HT1080 IDH1KD tx: qHTS for induction of synthetic lethality in tumor cells producing 2HG: qHTS for the HT-1080-IDH1KD cell line; Potency, µM (series often up to 46.1 µM), for inactives: at the highest dose activity, negative = toxicity, actives largely listed as cytotoxic; AID 686971, 2013; HT-1080 IDH1 knockdown viability, ATP luminescence, 48 h; 360,000 compounds, 2% hits;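 further: 0% = DMSO wells and -100% = cell-free medium wells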
#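 In this qHTS, HT-1080 cells depleted of IDH1 are exposed for 48 h at 37 °C to compound titrations. Toxicity is scored from CellTiter-Glo luminescence, with DMSO as full viability and medium alone as none.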
# MCF10A rereplic: A quantitative high throughput screen for small molecules that induce DNA re-replication in MCF 10a normal breast cells | MCF 10A DNA re-replication, Hoechst nuclear intensity, 48 h | Potency, µM (series often up to 46.1 µM), for inactives: at the highest dose activity, positive = re-replication, actives largely listed as activators | AID 624296, 2012 | 350,000 compounds, 2.9% hits; further: % of control where 0% means no effect; nearly all actives have a fitted effect of over 50% in size
# KB-3-1 cytotox: qHTS assay for MDR1-selective chemotherapeutics: Primary screen using the parental adenocarcinoma cell KB-3-1; Potency, µM (top dose mostly 46.1 µM), most hits filed as cytotoxic; AID 1347075, 2019; 400,000 compounds, 1.4% hits; KB-3-1 viability, CellTiter-Glo ATP luminescence, 72 h; further: on the % scale 0 is the no-effect control and ±100 the full control effect; nearly all actives have a fitted effect of over 60% in size
#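 Using CellTiter-Glo luminescence, growth of non-resistant KB-3-1 adenocarcinoma cells is assessed 72 h after pin-tool compound addition at 37 °C. Normalized responses across the concentration series yield fitted curves.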
# The depositor's hits bear a star; i = inactive; ? = inconclusive; / = no result shown; [ ] = dose if it differs, or a comment. The call rests on the fitted dose curve; in most records, active means well fitted curve in the direction sought with a large enough effect; inconclusive means small, poorly fitted or top-dose-only effect, or another doubt; inactive means no such curve, though single readings can be large; an effect the other way counts as inactive or inconclusive. Potency means the concentration at half of the fitted maximal effect.
SMILES,HT1080NT lethal,KB-V1 MDR tox,SW480 rerep,HT1080 IDH1KD tx,MCF10A rereplic,KB-3-1 cytotox
O=C(CNC(=S)N(Cc1ccccc1)Cc1ccccc1F)NCc1ccc(Cl)cc1,?,?,17%,?,23µM*,i
COc1ccc2nc(NN=C(C)c3ccccn3)cc(C)c2c1,-29%,1.2µM*,?,12µM*,?,?
CC(C)c1ccc(C(=O)N2CCOCC2c2cc(C(=O)Nc3ccccc3)no2)cc1 (configuration not stated),8%,i,/,-4%,/,i
COc1ccc(S(=O)(=O)N2CCCC(C(=O)NCc3ccccn3)C2)cc1 (configuration not stated),0%,i,-9%,3%,-4%,i
CNC(=O)c1ccc(-c2sc3nc(N4CCOCC4)c4c(c3c2N)CC(C)(C)OC4)o1,4%,?,?,3%,2.9µM*,i
Cc1nn(C)cc1C(C(=O)NC1CCCCC1)N(C(=O)Cc1cccs1)c1ccc(C(C)C)cc1 (configuration not stated),?,2.9µM*,6%,?,?,?
CN(Cc1cn(C)c2ccccc12)C(=S)Nc1cc(F)cc(F)c1,1%,18µM*,-57%,0%,-65%,?
COC(=O)c1cc(C)nc(N)c1C#N,6%,i,-1%,22%,-2%,i
Cc1ccc(CCNC(=O)c2c(C)nn(-c3ccc(F)cc3)c2-n2cccc2)cc1,/,5.8µM*,/,/,/,3.3µM*
O=C(CSc1ncccn1)N/N=C/c1cccs1,0%,i,?,4%,0.52µM*,i
CCCC(=O)N1CCN(c2ccc(NC(=S)NC(=O)CC)cc2)CC1,22%,23µM*,-6%,2%,0%,i
COc1ccc2c(c1O)-c1ccccc1CCN(C)C2,-3%,i,-34%,-1%,-10%,i
Cc1nn(-c2ccccc2)c(N)c1N=Nc1cccc(S(=O)(=O)N2CCOCC2)c1,?,4.1µM*,?,?,-14%,?
COc1ccc(NS(=O)(=O)c2ccc(SC)cc2)c(OC)c1,-16%,18µM*,0%,-17%,11%,i
O=C(Nc1nc2ccccc2s1)C1CCN(S(=O)(=O)c2cc([N+](=O)[O-])ccc2Cl)CC1,?,13µM*,?,16µM*,3%,2.3µM*
Cn1c(=O)[nH]c(=O)c2c1nc([N+](=O)[O-])n2Cc1ccccc1,2.6µM*,?,-32%,3.3µM*,2.1µM*,?
O=C(N/N=C/c1ccc(Sc2nc3ccccc3[nH]2)o1)c1ccncc1,4%,i,-6%,-2%,10%,i
CN(C)C(CNc1ncnc2sccc12)c1cccs1 (configuration not stated),-3%,?,8%,-3%,?,i
O=[N+]([O-])c1ccc(NC(c2ccccc2)c2ccc3cccnc3c2O)cc1 (configuration not stated),?,?,0.82µM*,?,?,4.6µM*
Oc1ccc(N=Nc2ccc3c(c2)OCCO3)c(O)c1,-16%,i,-8%,?,-2%,i
Cc1cccc(N(C)C(=O)CN(C)S(=O)(=O)c2ccc3c(c2)c(=O)n(C)c(=O)n3C)c1,0%,i,-4%,2%,-2%,i
CCOC(=O)c1cnc(-n2nc(C)cc2C)nc1Oc1ccc(C#N)cc1,13%,i,-7%,5%,-2%,i
O=C(Nc1nc2n(n1)C(c1ccccc1)CC(c1ccc(Cl)cc1)N2)c1ccco1 (configuration not stated),-7%,i,15%,0%,7%,i
COc1cccc(/C=N/NC(=O)CNC(=O)c2cccnc2)c1O,?,i,?,12µM*,?,i
COc1ccc(-c2csc(NC(=O)c3ccccc3NS(=O)(=O)c3ccc(C)cc3)n2)cc1,?,2.3µM*,2%,?,?,2.6µM*
SMILES,HT1080NT lethal,KB-V1 MDR tox,SW480 rerep,HT1080 IDH1KD tx,MCF10A rereplic,KB-3-1 cytotox
COC(=O)[C@]1(C)N[C@H](CN(C)C(=O)COc2ccccc2)[C@@H]2C(=O)N(C)C(=O)[C@@H]21,11%,?,-41%[9.22 µM],15%,-11%,i
CC(C)Oc1ccc(C(=O)NC2(C(F)(F)F)NC(=O)N(CCCc3ccccc3)C2=O)cc1 (configuration not stated),-2%,9.2µM*,?,?,14%,?
O=c1[nH]c(C2CCCN(S(=O)(=O)Cc3ccccc3)C2)nc2c1nnn2Cc1cccc(Cl)c1 (configuration not stated),-20%,i,4%,0%,15%,i
O=C(N/N=C/c1cccnc1)c1cc(-c2cccs2)nc2ccccc12,?,?,?,?,?,16µM*
CCc1cc(=O)oc2cc(C)c3c(C)coc3c12,-5%,i,-1%,3%,0%,i
N#CC1=C(N)Oc2cc(N)ccc2C1c1cccc(F)c1 (configuration not stated),2.9µM*,?,12µM*,2.3µM*,13µM*,5.2µM*
COc1ccc(Oc2nc(C)cc(C)c2S(=O)(=O)c2ccc(C)cc2)cc1,7%,21µM*,-74%,-13%,10%,i
O=C1OC(CN2CCOCC2)CN1N=Cc1ccc([N+](=O)[O-])o1 (configuration not stated),-26%,?,?,?,-3%,i
O=C(C1CCCN(S(=O)(=O)c2cccc3nsnc23)C1)N1CCN(c2ccccc2Cl)CC1 (configuration not stated),/,i,/,/,/,?
Oc1ccccc1C=NNc1nc2ccccc2s1,18µM*,i,?,8.2µM*,-8%,?
CC(=O)Nc1cccc(NC(=O)c2ccc3c(c2)CCN3S(=O)(=O)c2ccccc2)c1,-13%,?,?,-13%,3%,i
Cc1nc(Nc2nc(-c3ccccc3)cc(=O)[nH]2)nc2ccccc12,?,?,?,18µM*,?,?
CCN(C(=O)c1ccc(S(C)(=O)=O)cc1)C12CC3CC(CC(C3)C1)C2,11%,?,-5%,0%,6%,i
C=CCNc1nc(N2CCOCC2)c(C#N)c2c1CN(C)CC2,-2%,?,1%,1%,2%,?
COc1ccccc1N=CC=C1OC(C)(C)C(C)(C)O1,-18%,i,?,?,21µM*,i
CCc1ccc(N(CC)C(=O)c2cn(C)c(=O)c3cc(OC)c(OC)cc23)cc1,/,i,/,/,/,i

# From PubChem BioAssay
